SMILES strings stand for the structures. Activity calls are given as the source filed them.

Consider five molecules from PubChem BioAssay.

Test [1] is described as follows: small molecules captured by biotinylated probe aFSTL3 – biochemical, small-molecule microarray, fluorescence 635/667, stem cell growth factor project, primary screen (AID 1064).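 Also: measures binding of the biotinylated anti-FSTL3 antibody to printed compounds.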 The settings on record: higher = more signal.
A short description of test [2]: binders from COS7 lysate, DM2A8 probe, primary screen, torsin A project, cell lysate, small-molecule microarray, fluorescence 635/667 (AID 1065). The settings on record: higher = more signal, COS7 lysate expressing mutant human TOR1A.
Test [3] can be described thus: small molecules captured by biotinylated probe aFGF2 – biochemical, small-molecule microarray, fluorescence 635/667, stem cell growth factor project, primary screen (AID 1067).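 Also: measures binding of biotinylated aFGF2 protein to printed compounds on slides; z-score merges feature fluorescence and signal-to-noise across triplicate slides.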 The settings on record: higher = more signal.
The nature of test [4]: small molecules captured by biotinylated probe aFGF10 – biochemical, small-molecule microarray, fluorescence 635/667, stem cell growth factor project, primary screen (AID 1071).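 Also: score merges 667 nm spot intensity and signal to noise from triplicate slides.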 The settings on record: higher = more signal.
For test [5], the target named is Neurogenic locus notch homolog protein 2 (Homo sapiens) (UniProt Q04721). Kind of test: small molecules binding Notch2 protein – biochemical, small-molecule microarray, 635 nm fluorescence, stem cell growth factors, primary screen (AID 1073). The settings on record: higher = more signal.
The target in test [6] is Pro-neuregulin-1, membrane-bound isoform (Homo sapiens) (UniProt Q02297). Kind of test: small molecules binding neuregulin-1 protein – biochemical, small-molecule microarray, fluorescence 635/667, psychiatric disease protein project, primary screen (AID 1075).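 Also: score combines 667 nm spot fluorescence with signal to noise.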 The settings on record: NRG1 binding, 635 nm fluorescence, higher = more signal.
Chain of Pro-neuregulin-1, membrane-bound isoform (Homo sapiens) (Q02297 whole entry, looked up, the tested form may be a part, canonical isoform): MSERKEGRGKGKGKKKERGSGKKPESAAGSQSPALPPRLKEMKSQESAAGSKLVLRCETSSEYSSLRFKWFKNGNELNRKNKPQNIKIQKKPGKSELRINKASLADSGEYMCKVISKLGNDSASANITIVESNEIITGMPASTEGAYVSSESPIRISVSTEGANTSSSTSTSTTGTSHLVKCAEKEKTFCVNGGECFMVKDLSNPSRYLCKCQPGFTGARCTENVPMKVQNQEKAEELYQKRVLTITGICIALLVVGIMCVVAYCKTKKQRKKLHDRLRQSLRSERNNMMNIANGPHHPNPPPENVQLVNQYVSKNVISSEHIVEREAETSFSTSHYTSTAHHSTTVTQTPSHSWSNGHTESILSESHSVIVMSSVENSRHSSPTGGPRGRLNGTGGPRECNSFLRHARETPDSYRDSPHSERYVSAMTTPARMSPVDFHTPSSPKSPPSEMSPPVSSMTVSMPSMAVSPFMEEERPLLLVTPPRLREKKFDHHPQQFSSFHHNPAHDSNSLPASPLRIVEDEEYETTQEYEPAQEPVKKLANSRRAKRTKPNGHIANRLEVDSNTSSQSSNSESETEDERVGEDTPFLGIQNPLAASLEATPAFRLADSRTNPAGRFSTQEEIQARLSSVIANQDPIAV
Test [7] concerns Neuregulin-1 EGF-like domain. The experiment in a line: small molecules binding NRG1 EGF domain – biochemical, small-molecule microarray, 635 nm fluorescence, primary screen (AID 1081).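 Also: binding of the protein to compounds printed on small-molecule microarray slides.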 The settings on record: higher = more signal.
Test [8] in a line: FRG1 expression reporter modulators in myotubes – cell-based, C2C12 myotubes, firefly/Renilla luciferase, luminescence, FRG1 inhibition for FSHD, primary screen (AID 1084). The settings on record: FRG1 promoter luciferase, higher = more signal, called active from +8 up or from −8 down.
The nature of test [9]: small molecules captured by biotinylated probe aFST – biochemical, small-molecule microarray, fluorescence 635/667, stem cell growth factor project, primary screen (AID 1086).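 Also: score merges 667 nm fluorescence with signal-to-noise of each printed compound spot.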 The settings on record: higher = more signal.
The nature of test [10]: binders of probe aHhip on microarray, primary screen, stem cell growth factor project, biochemical, small-molecule microarray, fluorescence 635/667 (AID 1087).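 Also: score merges spot fluorescence at 667nm with spot signal to noise ratio.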 The settings on record: higher = more signal.
Test [11] relates to PRMT1 (protein arginine N-methyltransferase 1). Kind of test: small molecules binding arginine methyltransferase PRMT1 – biochemical, small-molecule microarray, 635 nm fluorescence, primary screen (AID 1088).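 Also: binding of Prmt1 protein to compounds spotted on small-molecule microarray slides.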 The settings on record: higher = more signal.
Test [12] can be described thus: growth effects on S. cerevisiae YJM789 – YJM789 clinical isolate, OD600, 24 h, basal, primary screen (AID 1089).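 Also: growth of clinical yeast isolate S. cerevisiae YJM 789 seeded 1000 cells per well; test concentration not given here.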 The settings on record: higher = more signal, called active from +8 up or from −8 down.
The nature of test [13]: S. pombe growth modifiers, basal conditions – strain 972, OD600, 24 h, no modulator, primary screen (AID 1090).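 Also: basal condition with compound alone and no growth modifier present; test concentration not given here.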 The settings on record: S. pombe 972 growth, higher = more signal, called active from +8 up or from −8 down.
Test [14] is described as follows: budding yeast growth modifiers under rapamycin – strain BY4716, OD600, 96 h, primary screen (AID 1091). Also: test concentration not given here. The settings on record: S. cerevisiae BY4716 + rapamycin, higher = more signal, called active from +8 up or from −8 down.
The target in test [15] is Torsin-1A-interacting protein 2 (Homo sapiens) (UniProt Q8NFQ8). Kind of test: small molecules binding lysate-expressed LULL1 – cell lysate, human LULL1 lysate, 635/667 nm fluorescence, primary screen (AID 1092).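 Also: probe is lysate of COS7 cells overexpressing human LULL1; score merges per-feature 667 nm fluorescence with signal-to-noise.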 The settings on record: small-molecule microarray, hLULL1 lysate binding, 635 nm fluorescence; higher = more signal.
Chain of Torsin-1A-interacting protein 2 (Homo sapiens) (Q8NFQ8 whole entry, looked up): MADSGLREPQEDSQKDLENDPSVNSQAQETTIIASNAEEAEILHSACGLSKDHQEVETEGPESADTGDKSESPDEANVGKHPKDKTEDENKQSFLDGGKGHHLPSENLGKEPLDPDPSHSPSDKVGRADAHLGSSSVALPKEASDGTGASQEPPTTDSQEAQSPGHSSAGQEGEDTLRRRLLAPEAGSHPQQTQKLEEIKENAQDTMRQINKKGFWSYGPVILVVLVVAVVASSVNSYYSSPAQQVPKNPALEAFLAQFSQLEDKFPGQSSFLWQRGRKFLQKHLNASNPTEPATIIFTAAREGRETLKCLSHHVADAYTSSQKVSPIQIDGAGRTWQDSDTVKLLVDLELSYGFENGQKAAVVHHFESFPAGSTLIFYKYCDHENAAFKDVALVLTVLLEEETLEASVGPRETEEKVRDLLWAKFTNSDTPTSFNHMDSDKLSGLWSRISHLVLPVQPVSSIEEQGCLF
The nature of test [16]: optical density change of DRC41 E. coli – strain DRC41, OD650, 24 h, E. coli filamentation project, primary screen (AID 1093).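 Also: MC1000 strain lacking acrAB efflux and sulA so SOS filamentation is blocked; test concentration not given here.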 The settings on record: E. coli DRC41 growth, higher = more signal, called active from +8 up or from −8 down.
Test [17] can be described thus: probe aLefty2 binding to arrayed compounds – biochemical, biotinylated probe, 635/667 nm fluorescence, primary screen (AID 1094).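 Also: score merges spot fluorescence near 667 nm with spot signal-to-noise ratio.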 The settings on record: small-molecule microarray, higher = more signal.
Test [18] deals with Noggin (protein binding on small-molecule microarray). Kind of test: small molecules binding Noggin protein – biochemical, 635/667 nm fluorescence, primary screen (AID 1095).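 Also: score merges 667 nm feature fluorescence with signal to noise over triplicate slides.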 The settings on record: 635 nm fluorescence, higher = more signal.
Test [19] deals with Neurogenic locus notch homolog protein 3 (Homo sapiens) (UniProt Q9UM47). The experiment in a line: small molecules binding NOTCH3 protein – biochemical, 635/667 nm fluorescence, primary screen (AID 1096). The settings on record: small-molecule microarray, 635 nm fluorescence, higher = more signal.
Chain of Neurogenic locus notch homolog protein 3 (Homo sapiens) (Q9UM47 whole entry, looked up): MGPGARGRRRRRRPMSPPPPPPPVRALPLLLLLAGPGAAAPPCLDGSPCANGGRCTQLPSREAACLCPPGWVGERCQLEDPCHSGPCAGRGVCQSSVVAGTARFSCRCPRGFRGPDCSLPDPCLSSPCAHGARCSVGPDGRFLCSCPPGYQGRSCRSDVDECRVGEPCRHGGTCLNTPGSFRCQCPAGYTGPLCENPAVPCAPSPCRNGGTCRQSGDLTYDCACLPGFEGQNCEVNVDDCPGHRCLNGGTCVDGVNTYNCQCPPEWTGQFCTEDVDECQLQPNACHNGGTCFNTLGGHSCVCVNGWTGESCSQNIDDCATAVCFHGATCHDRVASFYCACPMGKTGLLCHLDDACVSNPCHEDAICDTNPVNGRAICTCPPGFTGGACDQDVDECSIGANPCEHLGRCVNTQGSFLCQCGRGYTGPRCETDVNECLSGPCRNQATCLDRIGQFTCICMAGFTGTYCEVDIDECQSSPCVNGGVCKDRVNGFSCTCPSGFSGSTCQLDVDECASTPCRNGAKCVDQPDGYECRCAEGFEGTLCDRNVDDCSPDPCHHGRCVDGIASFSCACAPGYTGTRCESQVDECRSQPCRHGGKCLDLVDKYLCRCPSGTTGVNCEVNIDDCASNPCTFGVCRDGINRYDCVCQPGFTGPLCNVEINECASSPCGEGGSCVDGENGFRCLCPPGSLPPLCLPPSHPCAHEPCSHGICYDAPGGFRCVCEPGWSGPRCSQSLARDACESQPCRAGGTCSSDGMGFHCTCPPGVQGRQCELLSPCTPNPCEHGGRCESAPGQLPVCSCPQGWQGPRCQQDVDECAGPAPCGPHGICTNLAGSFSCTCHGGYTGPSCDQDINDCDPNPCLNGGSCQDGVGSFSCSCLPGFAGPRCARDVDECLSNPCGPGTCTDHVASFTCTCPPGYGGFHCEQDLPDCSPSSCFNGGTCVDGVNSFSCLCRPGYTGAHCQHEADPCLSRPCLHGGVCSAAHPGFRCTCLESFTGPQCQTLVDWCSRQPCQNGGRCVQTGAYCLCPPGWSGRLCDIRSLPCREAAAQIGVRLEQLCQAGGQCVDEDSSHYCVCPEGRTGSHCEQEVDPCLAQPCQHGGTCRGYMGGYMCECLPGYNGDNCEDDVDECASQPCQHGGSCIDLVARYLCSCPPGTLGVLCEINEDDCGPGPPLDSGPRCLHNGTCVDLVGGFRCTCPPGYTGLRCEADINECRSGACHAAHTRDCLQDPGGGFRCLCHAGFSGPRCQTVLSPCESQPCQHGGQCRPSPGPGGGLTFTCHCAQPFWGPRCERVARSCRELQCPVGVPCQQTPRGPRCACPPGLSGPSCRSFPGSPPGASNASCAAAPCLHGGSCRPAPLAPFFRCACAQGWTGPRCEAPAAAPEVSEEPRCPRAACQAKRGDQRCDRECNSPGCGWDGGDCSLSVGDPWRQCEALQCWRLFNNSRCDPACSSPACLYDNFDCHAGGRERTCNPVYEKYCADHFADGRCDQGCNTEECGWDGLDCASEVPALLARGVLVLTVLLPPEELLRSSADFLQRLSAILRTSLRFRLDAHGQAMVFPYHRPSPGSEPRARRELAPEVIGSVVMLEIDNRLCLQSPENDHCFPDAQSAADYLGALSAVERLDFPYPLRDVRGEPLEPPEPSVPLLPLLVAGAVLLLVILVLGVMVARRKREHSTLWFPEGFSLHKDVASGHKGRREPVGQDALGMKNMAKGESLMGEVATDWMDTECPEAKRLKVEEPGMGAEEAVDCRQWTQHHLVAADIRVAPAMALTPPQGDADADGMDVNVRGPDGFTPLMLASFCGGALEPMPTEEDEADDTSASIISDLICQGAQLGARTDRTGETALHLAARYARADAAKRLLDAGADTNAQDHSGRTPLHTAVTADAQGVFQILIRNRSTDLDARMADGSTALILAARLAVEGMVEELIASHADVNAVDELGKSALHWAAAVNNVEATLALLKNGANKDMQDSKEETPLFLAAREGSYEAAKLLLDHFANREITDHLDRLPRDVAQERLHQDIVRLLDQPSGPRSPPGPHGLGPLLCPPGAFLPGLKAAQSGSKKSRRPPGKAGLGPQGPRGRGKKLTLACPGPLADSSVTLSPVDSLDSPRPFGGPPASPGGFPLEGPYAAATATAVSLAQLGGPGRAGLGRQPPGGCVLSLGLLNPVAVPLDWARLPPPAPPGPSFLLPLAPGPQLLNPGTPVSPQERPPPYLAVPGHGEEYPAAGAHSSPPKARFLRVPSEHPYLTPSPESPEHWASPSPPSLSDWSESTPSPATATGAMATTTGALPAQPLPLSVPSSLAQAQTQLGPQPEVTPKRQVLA
Test [20] is described as follows: probe aEGFR binding to arrayed compounds – biochemical, biotinylated probe, 635/667 nm fluorescence, primary screen (AID 1097).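 Also: probe is a biotinylated anti-EGFR antibody binding compounds printed on slides; score combines fluorescence near 667 nm and signal to noise of each spot.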 The settings on record: small-molecule microarray, higher = more signal.

As for `O=C(NN=C1C[C@@H](O)[C@@H](O)[C@@H]2[C@@H]3C(=O)N(c4ccc(F)cc4F)C(=O)[C@@H]3CC[C@H]12)OCc1ccccc1`, the composite z-score was 0.0775 in [1]; 1.04 in [2]; -0.152 in [3]; -0.0134 in test [4]; 0.194 in test [5]; 1.47 in test [6]. Besides, the composite z-score in test [7] was -0.0123; in test [9], 0.991; in test [10], 0.0854; in test [11], 0.695; in test [15], 1.88; in test [17], -0.0309. Further, the composite z-score in [18] turned out to be 0.128; in test [19] it was 0.827; in test [20], 0.0443. Further, the z-score in [8] was -0.823 (inactive); in [12] it was -0.0025 (inactive); in test [13] it was -2.08 (inactive); in [14] it was -1.69 (inactive); in test [16] it was 0.782 (inactive).
Consider `CC(CCN1CCCCc2nc(C)c(C)cc21)=NOC[C@@H](O)[C@H]1O[C@@H]2OC(C)(C)O[C@@H]2[C@H]1O`, for which the composite z-score in test [1] is -0.368; in test [2] it was 0.454; in [3], -0.138; in [4], 0.188; in test [5], -0.224; in test [6], 0.459. Moreover, the composite z-score was 0.0465 in [7]; -0.346 in test [9]; -0.136 in test [10]; 0.908 in test [11]; -0.428 in test [15]; -0.225 in [17]. In addition, the composite z-score was 1.07 in test [18], 0.218 in test [19] and -0.0179 in test [20]. The z-score is 0.442 (inactive) in test [8]; -1.58 (inactive) in test [12]; 0.186 (inactive) in test [13]; -0.164 (inactive) in test [14]; 0.579 (inactive) in [16].
For the molecule `CC#CCOCCC=C1c2ccccc2[C@@H](OC)[C@@H]1C`, the composite z-score in test [1] is -0.35; in test [2] it was 0.575; in [3] it was -0.143; in [4], 0.452; in test [5], 0.105; in test [6], -0.361. The composite z-score in test [7] was 0.244; in [9] it was 0.359; in test [10], 0.154; in [11], 0.513; in test [15], 0.127; in test [17], -0.0266. Further, the composite z-score in test [18] amounted to 0.697; in test [19] it was 0.153; in test [20] it was 0.0579. Also, the z-score is 0.181 (inactive) in test [8]; -0.0953 (inactive) in test [12]; -2.52 (inactive) in test [13]; -0.933 (inactive) in test [14]; 0.596 (inactive) in test [16].
Consider `CC(C)=CCCC(C)=CCON=C1C[C@@H](O)[C@@H](O)[C@@H]2[C@@H]3C(=O)N(c4cccc(Oc5ccccc5)c4)C(=O)[C@@H]3CC[C@H]12`, for which the composite z-score in test [1] was -0.304; in test [2], -0.0323; in test [3], -0.0296; in test [4], 0.0259; in [5], 0.206; in test [6] it was 0.691. The composite z-score in [7] was 0.877; in test [9] it was 0.305; in [10], 0.06; in test [11] it was 1.04; in [15], 1.12; in test [17], -0.138. Further, the values for the composite z-score in test [18], in test [19] and in [20] were 0.485, 0.782 and 0.0209, respectively. Moreover, the z-score is 0.122 (inactive) in test [8]; 0.788 (inactive) in test [12]; -0.0823 (inactive) in [13]; -0.407 (inactive) in test [14]; 0.204 (inactive) in test [16].
`COc1ccc(OC[C@H]2CN3[C@@H](CC[C@@H](C)[C@@H]3c3ccc(Br)cc3)C(=O)O2)cc1`: the composite z-score in test [1] was -0.358; in test [2] it was 0.722; in test [3], -0.181; in test [4], 0.243; in test [5], -0.142; in [6] it was 0.165. The composite z-score is -0.228 in test [7]; -0.115 in test [9]; -0.109 in test [10]; 0.591 in [11]; 0.184 in test [15]; -0.198 in test [17]. Also, the composite z-score in test [18] is 0.318; in [19], -0.175; in [20], -0.0082. Besides, the z-score in test [8] was -0.539 (inactive); in test [12], -0.313 (inactive); in test [13], -0.237 (inactive); in test [14] it was 0.179 (inactive); in test [16], -0.915 (inactive).
